# Laboratory results taken from PubChem BioAssay AID1224854 (National Center for Advancing Translational Sciences (NCATS), 2016).
# Inconclusive results are not listed. Where a call stands in place of a potency, no number is given. The source made the active and inactive calls. Calls come from the whole dose curve; as a rule, active = well fitted activation curve with a large enough effect; inconclusive = small, poorly fitted or top-dose-only effect; inactive = flat fitted curve, though single readings scatter.
# Test: Cell viability assay for measurement of the protective activity of small molecules against cell death caused by Zika virus infection in human astrocytoma cells
# Conditions: SNB-19 Zika virus cytoprotection, ATP luminescence, 72 h; series mostly up to 46.1 µM
# In short: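 Percent inhibition of Zika-induced cell death derived from ATP-content luminescence after 72 h at 37 C. Compounds were added to SNB-19 cells 1 h before virus at 2 FFU/cell.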
row,Structure (SMILES),Potency
1,O=c1cc(-c2ccccc2)oc2cc(O)cc(O)c12,inactive
2,O=c1c(-c2ccc(O)cc2)coc2cc(O)ccc12,inactive
3,CN(C)c1ccc(C(=C2C=CC(=[N+](C)C)C=C2)c2ccccc2)cc1,inactive
4,CC(C(=O)O)c1ccc(C(=O)c2cccs2)cc1 (stereo not drawn),inactive
5,COc1cccc2c1C(=O)c1c(O)c3c(c(O)c1C2=O)C[C@@](O)(C(=O)CO)C[C@@H]3O[C@H]1C[C@H](N)[C@H](O[C@@H]2CCCCO2)[C@H](C)O1,inactive
6,O=C1C(Cl)=C(NCCN2CCOCC2)C(=O)c2ncccc21,inactive
7,O=c1[nH]nc(Sc2ncc([N+](=O)[O-])s2)n1-c1ccc2c(c1)OCCO2,6.15 µM (active)
8,COc1cc2nc(-c3ccc(N4CCN(C)CC4)cc3)nc(NCCN3CCOCC3)c2cc1OC,1.95 µM (active)
9,O=C(Nc1ccc(C(=O)O)c(O)c1)c1ccccc1,inactive
10,O=C(c1ccccc1)c1ccc2n1CCC2C(=O)O (stereo not drawn),inactive
11,Cc1csc(NC(=O)c2sc3nc4c(c(C(F)(F)F)c3c2N)CCC4)n1,inactive
12,CC(=O)OC(C)OC(=O)C(C)c1ccc(-c2ccccc2)c(F)c1 (stereo not drawn),inactive
13,Cc1cccc(C#Cc2ccccc2)n1,inactive
14,CC(C)(C)OC(=O)CN(Cc1ccc(Cl)cc1)Cc1ccc([N+](=O)[O-])s1,35.5 µM (active)
15,COc1ccc(-c2cc(=O)c3c(O)cc(O)cc3o2)cc1O,inactive
16,CCCCCCCC/C=C/C(=O)O,inactive
17,O=C1c2ccccc2-[n+]2ccc3c([nH]c4ccccc43)c21,inactive
18,CCCCC1C(=O)N(c2ccccc2)N(c2ccc(O)cc2)C1=O (stereo not drawn),19.5 µM (active)
